# Experimental data taken from publication PMC7862700, “An all-to-all approach to the identification of sequence-specific readers for epigenetic DNA modifications on cytosine”.
# What was measured:
# Assay in all cases: DAPPL (digital affinity profiling via proximity ligation, sequencing); 10 mM Tris-HCl pH 7.5, 50 mM NaCl, 1 mM DTT, 4% glycerol, room temperature, 30 min; GST-TFs on glutathione beads, 16-mer random dsDNA library, 0.1% formaldehyde crosslink after washing; high values mean tight binding
# [1] = molecular target: T1, FLI1 (Homo sapiens, UniProt Q01543 1-452); settings: protein: recombinant; tags: N-terminal GST; dsDNA, one strand shown
# T1 sequence: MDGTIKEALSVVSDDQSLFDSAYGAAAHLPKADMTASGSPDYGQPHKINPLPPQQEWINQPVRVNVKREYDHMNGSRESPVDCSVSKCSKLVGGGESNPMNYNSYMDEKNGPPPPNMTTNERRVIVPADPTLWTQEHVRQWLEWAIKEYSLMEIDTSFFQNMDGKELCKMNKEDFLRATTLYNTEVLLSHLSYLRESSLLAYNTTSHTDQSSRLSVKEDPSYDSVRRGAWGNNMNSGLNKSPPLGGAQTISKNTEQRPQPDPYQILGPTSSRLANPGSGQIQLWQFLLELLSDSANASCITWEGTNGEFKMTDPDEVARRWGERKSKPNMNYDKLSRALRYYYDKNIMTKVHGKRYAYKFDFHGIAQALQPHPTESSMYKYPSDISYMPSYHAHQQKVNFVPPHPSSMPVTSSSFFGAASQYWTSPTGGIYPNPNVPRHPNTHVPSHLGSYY
# Procedure, shortened: (§1)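 Binding signal is given per hexamer as its read frequency for a factor divided by its frequency in the tag-only sample. GST-fused human transcription factors were expressed in yeast, captured on glutathione beads, barcoded with DNA and pooled with that sample, then incubated with 200 nmole of a 16-mer random double-stranded DNA library in Tris/NaCl/DTT/glycerol buffer for 30 min at room temperature. The pools were then washed, crosslinked, proximity-ligated, amplified by PCR and sequenced on an Illumina NextSeq500.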
# [2] = molecular target: T2, ELK1 (Homo sapiens, UniProt P19419 1-428); settings: protein: recombinant; tags: N-terminal GST; dsDNA, one strand shown
# T2 sequence: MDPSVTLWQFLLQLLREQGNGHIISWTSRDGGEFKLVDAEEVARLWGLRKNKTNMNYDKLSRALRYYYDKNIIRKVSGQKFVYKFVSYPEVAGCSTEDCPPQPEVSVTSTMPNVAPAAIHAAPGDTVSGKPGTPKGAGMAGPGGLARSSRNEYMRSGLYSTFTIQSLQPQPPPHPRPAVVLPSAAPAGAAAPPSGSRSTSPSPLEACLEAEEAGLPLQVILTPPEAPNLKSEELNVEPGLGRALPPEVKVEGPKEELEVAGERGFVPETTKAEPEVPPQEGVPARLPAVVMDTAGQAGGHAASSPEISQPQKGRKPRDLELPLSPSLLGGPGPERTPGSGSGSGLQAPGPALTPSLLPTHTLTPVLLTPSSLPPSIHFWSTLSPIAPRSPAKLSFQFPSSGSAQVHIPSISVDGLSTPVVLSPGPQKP
# Procedure, shortened: as §1
# [3] = molecular target: T3, GABPA (Homo sapiens, UniProt Q06546 1-454); settings: protein: recombinant; tags: N-terminal GST; dsDNA, one strand shown
# T3 sequence: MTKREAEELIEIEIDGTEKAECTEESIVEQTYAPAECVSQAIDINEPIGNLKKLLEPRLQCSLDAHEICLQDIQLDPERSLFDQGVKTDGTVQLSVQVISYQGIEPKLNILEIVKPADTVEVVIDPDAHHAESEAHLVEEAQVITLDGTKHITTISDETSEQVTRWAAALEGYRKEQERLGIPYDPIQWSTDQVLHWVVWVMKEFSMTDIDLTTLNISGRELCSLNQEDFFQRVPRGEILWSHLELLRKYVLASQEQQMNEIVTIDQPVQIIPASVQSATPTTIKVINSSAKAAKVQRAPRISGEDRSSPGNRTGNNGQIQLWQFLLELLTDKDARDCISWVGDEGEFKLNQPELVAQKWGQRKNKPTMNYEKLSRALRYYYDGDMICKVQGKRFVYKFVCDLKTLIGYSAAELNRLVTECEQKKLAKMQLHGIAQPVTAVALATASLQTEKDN
# Procedure, shortened: as §1
# [4] = molecular target: T4, ERG (Homo sapiens, UniProt P11308 1-479); settings: protein: recombinant; tags: N-terminal GST; dsDNA, one strand shown
# T4 sequence: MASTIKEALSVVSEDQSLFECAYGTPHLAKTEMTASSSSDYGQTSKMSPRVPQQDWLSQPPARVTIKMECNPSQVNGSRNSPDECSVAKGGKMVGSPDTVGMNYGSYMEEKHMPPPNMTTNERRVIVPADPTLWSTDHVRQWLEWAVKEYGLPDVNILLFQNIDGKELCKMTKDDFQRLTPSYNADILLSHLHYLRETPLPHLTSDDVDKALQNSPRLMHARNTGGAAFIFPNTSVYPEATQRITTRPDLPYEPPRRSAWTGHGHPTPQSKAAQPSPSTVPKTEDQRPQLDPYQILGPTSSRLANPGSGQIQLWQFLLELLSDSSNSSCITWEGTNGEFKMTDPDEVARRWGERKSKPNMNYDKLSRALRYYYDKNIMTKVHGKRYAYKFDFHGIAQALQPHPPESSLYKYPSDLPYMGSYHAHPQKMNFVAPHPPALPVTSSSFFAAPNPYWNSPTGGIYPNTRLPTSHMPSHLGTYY
# Procedure, shortened: as §1
# [5] = molecular target: ELF1 (Homo sapiens, UniProt P32519 1-619); settings: protein: recombinant; tags: N-terminal GST; dsDNA, one strand shown
# Sequence of ELF1 (P32519 whole entry): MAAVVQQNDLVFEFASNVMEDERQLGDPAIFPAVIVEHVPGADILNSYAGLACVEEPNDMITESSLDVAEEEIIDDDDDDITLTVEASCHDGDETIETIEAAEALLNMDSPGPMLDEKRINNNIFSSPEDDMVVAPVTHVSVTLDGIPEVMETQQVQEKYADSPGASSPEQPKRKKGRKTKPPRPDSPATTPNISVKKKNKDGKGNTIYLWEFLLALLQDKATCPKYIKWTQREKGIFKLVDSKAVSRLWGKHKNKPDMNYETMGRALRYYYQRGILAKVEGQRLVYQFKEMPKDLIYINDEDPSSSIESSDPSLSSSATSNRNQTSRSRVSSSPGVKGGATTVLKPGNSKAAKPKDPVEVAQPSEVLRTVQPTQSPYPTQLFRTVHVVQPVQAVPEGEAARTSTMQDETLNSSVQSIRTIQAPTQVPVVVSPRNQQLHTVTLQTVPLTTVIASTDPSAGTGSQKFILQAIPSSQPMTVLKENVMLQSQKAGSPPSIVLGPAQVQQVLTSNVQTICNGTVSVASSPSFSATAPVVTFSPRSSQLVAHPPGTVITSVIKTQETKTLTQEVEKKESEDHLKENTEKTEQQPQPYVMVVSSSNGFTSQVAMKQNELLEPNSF
# Procedure, shortened: as §1
# [6] = molecular target: T5, EHF (Homo sapiens, UniProt Q9NZC4 1-300); settings: protein: recombinant; tags: N-terminal GST; dsDNA, one strand shown
# T5 sequence: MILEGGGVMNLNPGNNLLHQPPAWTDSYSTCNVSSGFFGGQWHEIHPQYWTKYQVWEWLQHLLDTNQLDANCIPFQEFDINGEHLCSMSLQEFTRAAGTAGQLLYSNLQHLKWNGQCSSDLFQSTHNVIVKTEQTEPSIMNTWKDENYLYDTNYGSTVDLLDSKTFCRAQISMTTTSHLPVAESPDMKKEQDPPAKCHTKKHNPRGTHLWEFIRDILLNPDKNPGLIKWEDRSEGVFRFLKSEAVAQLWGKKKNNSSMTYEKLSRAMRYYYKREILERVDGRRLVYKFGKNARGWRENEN
# Procedure, shortened: as §1
# [7] = molecular target: SPI1 (Homo sapiens, UniProt P17947 1-270); settings: protein: recombinant; tags: N-terminal GST; dsDNA, one strand shown
# Procedure, shortened: as §1
# [8] = molecular target: SPIB (Homo sapiens, UniProt Q01892 1-262); settings: protein: recombinant; tags: N-terminal GST; dsDNA, one strand shown
# Sequence of SPIB (Q01892 whole entry): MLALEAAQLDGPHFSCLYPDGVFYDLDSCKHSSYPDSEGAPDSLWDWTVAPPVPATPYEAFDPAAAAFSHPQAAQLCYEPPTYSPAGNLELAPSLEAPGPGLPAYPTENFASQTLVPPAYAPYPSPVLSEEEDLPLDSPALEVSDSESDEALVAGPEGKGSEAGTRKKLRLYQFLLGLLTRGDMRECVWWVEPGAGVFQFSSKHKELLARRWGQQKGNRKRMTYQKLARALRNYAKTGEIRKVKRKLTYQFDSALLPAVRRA
# Procedure, shortened: as §1
# [9] = molecular target: T6, ELK3 (Homo sapiens, UniProt P41970 1-407); settings: protein: recombinant; tags: N-terminal GST; dsDNA, one strand shown
# T6 sequence: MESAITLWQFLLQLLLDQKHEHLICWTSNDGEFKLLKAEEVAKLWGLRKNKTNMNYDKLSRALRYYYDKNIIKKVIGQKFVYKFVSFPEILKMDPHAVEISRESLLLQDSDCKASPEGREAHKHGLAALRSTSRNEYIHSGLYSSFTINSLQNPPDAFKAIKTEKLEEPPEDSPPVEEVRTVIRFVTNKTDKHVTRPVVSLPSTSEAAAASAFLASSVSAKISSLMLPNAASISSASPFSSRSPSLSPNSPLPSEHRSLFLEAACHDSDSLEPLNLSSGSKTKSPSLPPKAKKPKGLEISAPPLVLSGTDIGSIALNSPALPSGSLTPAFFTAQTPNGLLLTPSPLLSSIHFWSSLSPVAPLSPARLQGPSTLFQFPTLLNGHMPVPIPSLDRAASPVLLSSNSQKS
# Procedure, shortened: as §1
# [10] = molecular target: T7, FEV (Homo sapiens, UniProt Q99581 1-238); settings: protein: recombinant; tags: N-terminal GST; dsDNA, one strand shown
# T7 sequence: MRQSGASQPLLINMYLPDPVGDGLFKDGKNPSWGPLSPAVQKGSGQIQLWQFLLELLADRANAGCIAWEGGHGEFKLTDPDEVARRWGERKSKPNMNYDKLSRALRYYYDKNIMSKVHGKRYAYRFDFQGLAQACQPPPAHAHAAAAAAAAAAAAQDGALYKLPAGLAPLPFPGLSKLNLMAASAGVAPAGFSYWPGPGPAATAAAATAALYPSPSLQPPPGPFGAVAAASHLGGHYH
# Procedure, shortened: as §1
# [11] = molecular target: ETV5 (Homo sapiens, UniProt P41161 1-510); settings: protein: recombinant; tags: N-terminal GST; dsDNA, one strand shown
# Sequence of ETV5 (P41161 whole entry): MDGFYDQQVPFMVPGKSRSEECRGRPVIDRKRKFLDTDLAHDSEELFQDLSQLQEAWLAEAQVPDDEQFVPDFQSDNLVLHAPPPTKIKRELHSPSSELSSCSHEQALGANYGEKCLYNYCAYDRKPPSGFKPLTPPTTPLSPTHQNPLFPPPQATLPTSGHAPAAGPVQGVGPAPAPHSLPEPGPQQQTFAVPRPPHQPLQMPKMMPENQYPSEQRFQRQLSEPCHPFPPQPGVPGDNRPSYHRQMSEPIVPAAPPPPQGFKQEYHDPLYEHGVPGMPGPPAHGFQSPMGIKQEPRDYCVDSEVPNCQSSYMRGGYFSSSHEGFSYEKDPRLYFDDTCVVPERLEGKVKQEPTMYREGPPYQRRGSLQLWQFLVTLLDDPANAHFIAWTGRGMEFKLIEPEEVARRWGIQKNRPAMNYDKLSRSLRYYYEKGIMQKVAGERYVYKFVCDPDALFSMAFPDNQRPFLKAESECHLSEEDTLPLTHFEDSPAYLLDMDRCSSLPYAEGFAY
# Procedure, shortened: as §1
# [12] = molecular target: HSF1 (Homo sapiens, UniProt Q00613 1-529); settings: protein: recombinant; tags: N-terminal GST; chain copies: 3; dsDNA, one strand shown
# Sequence of HSF1 (Q00613 whole entry): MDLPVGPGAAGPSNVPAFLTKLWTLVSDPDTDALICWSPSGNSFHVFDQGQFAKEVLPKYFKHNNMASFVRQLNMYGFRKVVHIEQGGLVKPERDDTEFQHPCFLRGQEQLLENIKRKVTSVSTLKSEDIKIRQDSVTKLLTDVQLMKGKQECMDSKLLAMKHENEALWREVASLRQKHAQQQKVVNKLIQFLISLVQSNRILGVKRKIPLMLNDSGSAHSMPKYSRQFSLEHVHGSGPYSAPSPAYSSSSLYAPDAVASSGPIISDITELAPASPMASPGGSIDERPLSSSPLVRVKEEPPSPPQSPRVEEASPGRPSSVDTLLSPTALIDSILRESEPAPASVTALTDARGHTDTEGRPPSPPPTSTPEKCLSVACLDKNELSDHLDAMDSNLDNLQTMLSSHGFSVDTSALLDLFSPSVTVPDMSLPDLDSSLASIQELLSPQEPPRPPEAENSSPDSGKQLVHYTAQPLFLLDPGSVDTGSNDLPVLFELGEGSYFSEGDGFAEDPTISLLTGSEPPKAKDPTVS
# Procedure, shortened: as §1
# [13] = molecular target: T8, SPIC (Homo sapiens, UniProt Q8N5J4 1-248); settings: protein: recombinant; tags: N-terminal GST; dsDNA, one strand shown
# T8 sequence: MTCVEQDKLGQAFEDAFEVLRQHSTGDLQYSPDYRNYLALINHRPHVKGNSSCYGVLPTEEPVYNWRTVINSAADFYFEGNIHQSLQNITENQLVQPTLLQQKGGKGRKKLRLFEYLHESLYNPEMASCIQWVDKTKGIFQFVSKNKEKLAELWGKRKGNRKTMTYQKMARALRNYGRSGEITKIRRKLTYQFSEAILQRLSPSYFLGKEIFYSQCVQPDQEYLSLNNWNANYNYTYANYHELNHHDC
# Procedure, shortened: as §1
# [14] = molecular target: ELF4 (Homo sapiens, UniProt Q99607 1-663); settings: protein: recombinant; tags: N-terminal GST; dsDNA, one strand shown
# Sequence of ELF4 (Q99607 whole entry): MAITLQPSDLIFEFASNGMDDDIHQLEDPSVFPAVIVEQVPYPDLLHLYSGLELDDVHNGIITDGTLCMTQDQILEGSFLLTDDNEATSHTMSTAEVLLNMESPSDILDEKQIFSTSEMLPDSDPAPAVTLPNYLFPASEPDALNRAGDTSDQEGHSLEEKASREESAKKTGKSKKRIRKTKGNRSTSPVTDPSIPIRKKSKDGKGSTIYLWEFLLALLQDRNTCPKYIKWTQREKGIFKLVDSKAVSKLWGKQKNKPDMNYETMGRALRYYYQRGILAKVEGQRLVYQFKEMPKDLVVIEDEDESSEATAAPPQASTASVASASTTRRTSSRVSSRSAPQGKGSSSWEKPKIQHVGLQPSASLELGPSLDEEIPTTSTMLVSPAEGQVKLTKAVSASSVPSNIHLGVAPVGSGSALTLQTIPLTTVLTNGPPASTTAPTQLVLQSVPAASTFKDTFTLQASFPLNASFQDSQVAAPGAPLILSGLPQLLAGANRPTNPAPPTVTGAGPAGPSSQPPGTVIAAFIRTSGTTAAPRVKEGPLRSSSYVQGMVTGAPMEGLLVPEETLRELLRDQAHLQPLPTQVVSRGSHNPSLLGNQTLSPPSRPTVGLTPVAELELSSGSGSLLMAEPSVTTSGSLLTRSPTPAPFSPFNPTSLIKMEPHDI
# Procedure, shortened: as §1
# [15] = molecular target: T9, ELK4 (Homo sapiens, UniProt P28324-2 1-405); settings: protein: recombinant; tags: N-terminal GST; dsDNA, one strand shown
# T9 sequence: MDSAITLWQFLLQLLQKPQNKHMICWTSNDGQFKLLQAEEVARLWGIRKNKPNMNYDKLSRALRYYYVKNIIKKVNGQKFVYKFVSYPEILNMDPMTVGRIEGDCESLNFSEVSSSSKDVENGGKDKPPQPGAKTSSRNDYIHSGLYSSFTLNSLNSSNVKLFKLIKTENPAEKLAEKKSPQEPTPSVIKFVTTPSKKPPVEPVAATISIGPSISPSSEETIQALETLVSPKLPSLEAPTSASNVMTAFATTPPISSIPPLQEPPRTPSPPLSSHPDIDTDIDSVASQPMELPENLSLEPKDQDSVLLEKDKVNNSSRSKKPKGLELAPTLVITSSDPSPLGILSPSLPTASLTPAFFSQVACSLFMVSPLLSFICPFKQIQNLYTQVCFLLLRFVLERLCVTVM
# Procedure, shortened: as §1
# [16] = molecular target: T10, ETV2 (Homo sapiens, UniProt O00321 1-342); settings: protein: recombinant; tags: N-terminal GST; dsDNA, one strand shown
# T10 sequence: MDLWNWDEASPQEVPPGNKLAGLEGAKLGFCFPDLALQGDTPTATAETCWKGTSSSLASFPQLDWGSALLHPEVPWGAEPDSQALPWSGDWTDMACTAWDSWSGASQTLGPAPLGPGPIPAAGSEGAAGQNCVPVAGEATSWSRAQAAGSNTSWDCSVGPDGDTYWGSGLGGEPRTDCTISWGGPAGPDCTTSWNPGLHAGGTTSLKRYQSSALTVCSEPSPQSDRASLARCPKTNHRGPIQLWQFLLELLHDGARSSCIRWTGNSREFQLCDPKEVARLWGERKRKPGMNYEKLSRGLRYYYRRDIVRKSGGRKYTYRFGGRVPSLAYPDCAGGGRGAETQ
# Procedure, shortened: as §1
# [17] = molecular target: T11, ELF3 (Homo sapiens, UniProt P78545 1-371); settings: protein: recombinant; tags: N-terminal GST; dsDNA, one strand shown
# T11 sequence: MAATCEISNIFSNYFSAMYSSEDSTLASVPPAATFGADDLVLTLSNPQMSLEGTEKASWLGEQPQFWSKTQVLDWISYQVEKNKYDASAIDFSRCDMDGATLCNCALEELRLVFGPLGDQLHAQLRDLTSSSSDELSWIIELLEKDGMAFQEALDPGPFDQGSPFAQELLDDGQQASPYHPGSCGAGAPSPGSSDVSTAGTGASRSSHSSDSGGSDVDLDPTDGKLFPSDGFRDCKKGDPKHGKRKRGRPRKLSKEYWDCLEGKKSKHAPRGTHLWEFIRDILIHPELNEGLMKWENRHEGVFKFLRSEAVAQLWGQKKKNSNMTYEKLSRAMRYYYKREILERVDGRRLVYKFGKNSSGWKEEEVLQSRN
# Procedure, shortened: as §1
# [18] = molecular target: CRX (Homo sapiens, UniProt O43186 1-299); settings: protein: recombinant; tags: N-terminal GST; dsDNA, one strand shown
# Sequence of CRX (O43186 whole entry): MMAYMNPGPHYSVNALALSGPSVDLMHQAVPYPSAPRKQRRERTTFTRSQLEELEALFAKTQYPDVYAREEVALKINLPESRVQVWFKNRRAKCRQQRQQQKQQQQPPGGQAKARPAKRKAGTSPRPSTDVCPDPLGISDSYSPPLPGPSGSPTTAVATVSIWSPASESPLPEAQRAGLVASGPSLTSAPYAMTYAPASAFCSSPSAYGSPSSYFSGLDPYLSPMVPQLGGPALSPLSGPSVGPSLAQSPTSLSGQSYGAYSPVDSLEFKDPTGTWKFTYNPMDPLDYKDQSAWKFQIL
# Procedure, shortened: as §1
# [19] = molecular target: ETV1 (Homo sapiens, UniProt P50549 1-477); settings: protein: recombinant; tags: N-terminal GST; dsDNA, one strand shown
# Sequence of ETV1 (P50549 whole entry): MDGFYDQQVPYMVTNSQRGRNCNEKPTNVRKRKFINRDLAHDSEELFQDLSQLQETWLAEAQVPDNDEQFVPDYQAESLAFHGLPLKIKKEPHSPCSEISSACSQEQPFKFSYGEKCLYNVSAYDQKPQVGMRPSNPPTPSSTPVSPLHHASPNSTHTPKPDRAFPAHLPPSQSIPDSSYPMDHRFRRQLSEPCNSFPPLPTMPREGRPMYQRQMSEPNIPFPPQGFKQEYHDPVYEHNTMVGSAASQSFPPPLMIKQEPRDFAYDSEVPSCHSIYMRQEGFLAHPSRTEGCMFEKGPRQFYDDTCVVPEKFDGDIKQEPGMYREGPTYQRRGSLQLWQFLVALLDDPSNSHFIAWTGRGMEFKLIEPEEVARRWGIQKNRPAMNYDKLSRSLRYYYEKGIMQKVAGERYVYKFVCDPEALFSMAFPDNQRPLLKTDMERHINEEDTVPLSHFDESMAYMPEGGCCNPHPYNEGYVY
# Procedure, shortened: as §1
sequence,measurement,setting,value
AACTGC,binding signal,[1],"1.34 fold enrichment (6-mer frequency, TF over GST control)"
same,binding signal,[2],"1.47 fold enrichment (6-mer frequency, TF over GST control)"
same,binding signal,[3],"1.32 fold enrichment (6-mer frequency, TF over GST control)"
same,binding signal,[4],"1.32 fold enrichment (6-mer frequency, TF over GST control)"
same,binding signal,[5],"1.42 fold enrichment (6-mer frequency, TF over GST control)"
same,binding signal,[6],"1.33 fold enrichment (6-mer frequency, TF over GST control)"
same,binding signal,[7],"1.45 fold enrichment (6-mer frequency, TF over GST control)"
same,binding signal,[8],"1.41 fold enrichment (6-mer frequency, TF over GST control)"
same,binding signal,[9],"1.25 fold enrichment (6-mer frequency, TF over GST control)"
same,binding signal,[10],"1.42 fold enrichment (6-mer frequency, TF over GST control)"
same,binding signal,[11],"1.38 fold enrichment (6-mer frequency, TF over GST control)"
same,binding signal,[12],"1.07 fold enrichment (6-mer frequency, TF over GST control)"
same,binding signal,[13],"1.49 fold enrichment (6-mer frequency, TF over GST control)"
same,binding signal,[14],"1.31 fold enrichment (6-mer frequency, TF over GST control)"
same,binding signal,[15],"1.33 fold enrichment (6-mer frequency, TF over GST control)"
same,binding signal,[16],"1.19 fold enrichment (6-mer frequency, TF over GST control)"
same,binding signal,[17],"1.32 fold enrichment (6-mer frequency, TF over GST control)"
same,binding signal,[18],"1.05 fold enrichment (6-mer frequency, TF over GST control)"
same,binding signal,[19],"1.36 fold enrichment (6-mer frequency, TF over GST control)"
